PubChem BioAssay (NCI)
Compounds without any hit were thinned out: in the full panel of roughly 79,000, 15% have a hit. A number with no mark means an inactive call. The source made the active and inactive calls. Rule as the data show it: active = growth inhibition above about 70%; inactive = the rest.

How the values were obtained:
[1] = NCI Yeast Anticancer Drug Screen. Data for the rad50 strain (AID 155);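 also: 0% = growth of vehicle-only cultures of the same strain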; conditions: S. cerevisiae rad50 strain growth inhibition, active compounds read high
Method in brief: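 Yeast carrying a defined DNA repair defect were exposed to test compounds, and growth was compared with vehicle-treated controls to give percent inhibition.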

[2] = NCI Yeast Anticancer Drug Screen. Data for the mec2-1 strain (AID 157); conditions: S. cerevisiae mec2-1 strain, active compounds read high
Method in brief: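 Each compound was tested on mec2-1 yeast, a strain altered in DNA damage repair or cell cycle control. Growth inhibition is reported relative to vehicle.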

[3] = NCI Yeast Anticancer Drug Screen. Data for the sgs1 mgt1 strain (AID 161);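 also: 0% = growth of cultures given vehicle only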; conditions: S. cerevisiae sgs1 mgt1 strain, active compounds read high
Method in brief: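 Read-out: growth inhibition vs vehicle controls. Cells: mutant yeast strain deficient in DNA damage repair.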

[4] = NCI Yeast Anticancer Drug Screen. Data for the cln2 rad14 strain (AID 165);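 also: 0% = growth equal to vehicle treated cultures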; conditions: S. cerevisiae cln2 rad14 strain, active compounds read high
Method in brief: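 Test compounds were added to cln2 rad14 yeast cultures; inhibition of growth was then determined by comparison with vehicle treatment.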

[5] = NCI Yeast Anticancer Drug Screen. Data for the bub3 strain (AID 167); conditions: S. cerevisiae bub3 mutant strain, active compounds read high
Method in brief: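 Compounds were applied to a genetically altered yeast strain carrying a cell-cycle control defect. Growth inhibition was scored against vehicle-treated controls.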

[6] = NCI Yeast Anticancer Drug Screen. Data for the mlh1 rad18 strain (AID 175); conditions: S. cerevisiae mlh1 rad18 strain growth inhibition, active compounds read high
Method in brief: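 Inhibition values reflect reduced growth of mutant yeast versus vehicle-treated controls following compound exposure; the mutations affect DNA damage repair.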

[7] = at 5.0 µM (retest, dose inferred, filed as 0.5)
[8] = at 50.0 µM (retest, dose inferred, filed as 5.0)

Row | Compound | growth inhibition [1, 7] | growth inhibition [1, 8] | growth inhibition ([1]; at 50.0 µM) | growth inhibition [2, 7] | growth inhibition [2, 8] | growth inhibition ([2]; at 50.0 µM) | growth inhibition [3, 7] | growth inhibition [3, 8] | growth inhibition ([3]; at 50.0 µM) | growth inhibition [4, 7] | growth inhibition [4, 8] | growth inhibition ([4]; at 50.0 µM) | growth inhibition [5, 7] | growth inhibition [5, 8] | growth inhibition ([5]; at 50.0 µM) | growth inhibition [6, 7] | growth inhibition [6, 8] | growth inhibition ([6]; at 50.0 µM)
1 | OC(OC/C(I)=C(/I)COC(O)C(Cl)(Cl)Cl)C(Cl)(Cl)Cl (stereo not given) | 28% | 96% (active) | 97.2% (active) | 34% | 94% (active) | 96.9% (active) | -2% | 86% (active) | 94.8% (active) | -10% | 70% (active) | 76.7% (active) | 1% | 94% (active) | 93.1% (active) | 13% | 95% (active) | 97.1% (active)
2 | NCC(=O)N/N=C/c1ccc([N+](=O)[O-])o1 | 10% | 24% | 5.1% | 4% | 17% | 44.3% | 0% | 15% | 73.2% (active) | -1% | 5% | 27.6% | 2% | 11% | 37.2% | 8% | 30% | 20.4%
3 | COc1cc2c(cc1O)C(O)CCCC2 (stereo not given) | -146% | -152% | 6.6% | -45% | -55% | -14.6% | -62% | -32% | 41.8% | -52% | -61% | -4.15% | -64% | -75% | -6.4% | -147% | -108% | 12.3%
4 | COc1cc2c(cc1OC)[C@H]1C(=O)c3cc4c(cc3[C@H]1N(C)C2=O)OCO4 | -1% | 0% | 10.3% | 1% | -2% | 11.9% | -8% | -4% | -2.35% | -6% | -1% | 50.4% | -7% | 1% | 27.7% | 0% | -32% | 39.8%
5 | CC12CCC(c3sc(N)c(C#N)c31)C2(C)C (stereo not given) | -14% | -34% | 39% | -2% | -25% | 60.2% | -13% | -4% | 34.5% | 3% | 1% | 13.8% | -15% | -20% | 31.7% | -36% | -9% | 43.8%
6 | N#CC(C(=O)C(=O)Nc1ccc(Cl)cc1)c1c(Cl)cccc1Cl (stereo not given) | 12% | 1% | 56.2% | 7% | 11% | 7.5% | 24% | 8% | 28.8% | 18% | 10% | -22.4% | 27% | 6% | 8.2% | 14% | 3% | 24.9%
7 | FC1(F)C2=C(SC3=C(S2)C(F)(F)C3(F)F)C1(F)F | 9% | 99% (active) | 99.2% (active) | -4% | 98% (active) | 70.5% (active) | 38% | 100% (active) | 99.1% (active) | 6% | 95% (active) | 74.9% (active) | -7% | 95% (active) | 97.7% (active) | 19% | 97% (active) | 97.7% (active)
8 | CS(=O)(=O)OCCN(CCOS(C)(=O)=O)c1ccc(C=Nc2ccc(-c3csc(-c4ccc(Cl)cc4)n3)cc2)cc1 | 37% | 92% (active) | 92.5% (active) | 15% | 94% (active) | 94.4% (active) | 36% | 93% (active) | 92.3% (active) | 6% | 91% (active) | 71.2% (active) | 1% | 61% | 69.4% | 53% | 95% (active) | 95.2% (active)
9 | Cc1c(O)c(Br)c(Br)c(Br)c1Br | 82% (active) | 94% (active) | 95.5% (active) | 78% (active) | 97% (active) | 87.1% (active) | 81% (active) | 96% (active) | 96.1% (active) | 93% (active) | 96% (active) | 94.7% (active) | 84% (active) | 96% (active) | 93% (active) | 87% (active) | 95% (active) | 94.1% (active)
10 | CCNC(=S)NC1CCCCCCCCCCC1 | 99% (active) | 100% (active) | 87.8% (active) | 99% (active) | 99% (active) | 75.3% (active) | 26% | 88% (active) | 87.2% (active) | 51% | 59% | 20.8% | 40% | 81% (active) | 82.9% (active) | 100% (active) | 100% (active) | 69.2%
11 | O=C(/C=C/c1ccccc1)c1ccc(NCc2nc3ccccc3[nH]2)cc1 | -28% | 74% (active) | 70.7% (active) | -62% | 61% | 77% (active) | -23% | 82% (active) | 84% (active) | -20% | 80% (active) | 84.8% (active) | -8% | 85% (active) | 76.7% (active) | -35% | 80% (active) | 68.8%
12 | O=C(NCCCNCCCCNCCCNC(=O)c1cc(-c2ccccc2)nc2ccccc12)c1cc(-c2ccccc2)nc2ccccc12 | 49% | 98% (active) | 90.2% (active) | 25% | 99% (active) | 93.2% (active) | 34% | 99% (active) | 92.8% (active) | 30% | 98% (active) | 91.1% (active) | 33% | 64% | 92.2% (active) | 46% | 99% (active) | 90% (active)
13 | CC(=O)CC(C)=O.CCN(CC)CC[C-]=O.[Pd+2] | 1% | 54% | 66.9% | 8% | 33% | 70.8% (active) | -5% | 22% | 73.5% (active) | 21% | 32% | 9.6% | -1% | 33% | 76.5% (active) | 0% | 54% | 74.9% (active)
14 | CCc1ccccc1NC1=C(Cl)C(=O)c2ccccc2C1=O | 99% (active) | 98% (active) | -1.85% | 100% (active) | 99% (active) | 10.8% | 100% (active) | 99% (active) | 1.85% | 77% (active) | 99% (active) | -20.3% | 99% (active) | 99% (active) | -0.2% | 99% (active) | 98% (active) | 10%
15 | CCC#CC(O)(C(=O)OCC)C1CCCC1 (stereo not given) | -148% | -161% | -1.05% | -50% | -51% | 13.5% | -59% | -64% | -0.35% | -57% | -59% | 33.5% | -67% | -85% | 18.4% | -115% | -115% | 7.9%
16 | O=C(O)c1ccc(OCc2ccccc2)c(Cl)c1 | 16% | 36% | 52.8% | 22% | 44% | 25.5% | 11% | 38% | 30.9% | -8% | 39% | 54.2% | 3% | 17% | 38.2% | 12% | 47% | 59.1%
17 | O=C(O)c1ccccc1C1c2ccccc2Oc2ccccc21 | 36% | 5% | 95.4% (active) | -2% | 16% | 94% (active) | -3% | 3% | 95.4% (active) | 5% | 6% | 97.3% (active) | 7% | 17% | 91.2% (active) | 0% | 7% | 95.8% (active)
18 | Cn1c2c(c3ccccc31)CCN(CCN1CCN(c3cccc(Cl)c3)CC1)C2=O | 34% | 34% | 88.8% (active) | 7% | 7% | 85.1% (active) | 1% | 1% | 87.8% (active) | 15% | 15% | 91.3% (active) | -17% | -17% | 87.8% (active) | 10% | 10% | 80.6% (active)
19 | O=[N+]([O-])c1ccc(/C=N\OCc2cscn2)cc1 | 3% | 46% | 76.7% (active) | -11% | 74% (active) | 55.5% | -10% | 73% (active) | 62.4% | 0% | 31% | -13.4% | -6% | 88% (active) | -19.4% | 11% | 79% (active) | 71% (active)
20 | Clc1ccc(SSc2ccc(Cl)cn2)nc1 | 5% | 69% | 78.2% (active) | 6% | 96% (active) | 96.3% (active) | 17% | 96% (active) | 57.9% | -4% | 51% | 20.6% | -3% | 97% (active) | 82.8% (active) | 11% | 92% (active) | 81.1% (active)
